For 25 compounds, inhibition results are on record in PubChem BioAssay AID504766 (The Scripps Research Institute Molecular Screening Center, 2011).

Structures are written as SMILES. Out of some 340,000 compounds screened, about 3,400 (1%) were called active.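 Rule for the calls: active = inhibition above the mean over all tested compounds plus 3 SD (cut at about 4.2% in these data); inactive = the rest.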 Many of the other results were omitted from the sample, so actives are more common in it than they were.

Usually inhibition stands for the change of the read-out against control, counted positive when it falls.

The target in this assay is Nuclear receptor subfamily 0 group B member 1 (Homo sapiens) (UniProt P51843). Description: relief of DAX1 transcriptional repression – cell-based, HEK293, Gal4-DAX1, luciferase luminescence, primary screen (AID 504766).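 Note: 0% = DAX1-transfected cells with DMSO and 100% = empty-vector control cells with DMSO; inhibition shows as a rise in luminescence from relieved DAX1 repression.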 The following applies: HEK293 Gal4-DAX1 luciferase reporter, at 6.75 µM, hits give high values.
Nuclear receptor subfamily 0 group B member 1 (Homo sapiens), sequence (P51843 207-470 limits assumed): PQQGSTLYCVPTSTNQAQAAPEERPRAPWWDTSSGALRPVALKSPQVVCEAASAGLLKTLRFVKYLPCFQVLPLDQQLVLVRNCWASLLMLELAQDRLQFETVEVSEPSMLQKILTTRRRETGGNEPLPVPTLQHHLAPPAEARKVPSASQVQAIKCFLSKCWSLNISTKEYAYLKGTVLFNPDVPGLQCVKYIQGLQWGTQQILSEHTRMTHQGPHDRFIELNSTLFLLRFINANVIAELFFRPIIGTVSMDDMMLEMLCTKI
With `CC1(C)CN(CCc2ccccc2)C(=O)[C@H]1CC(=O)Nc1ccc(Br)cc1`, the inhibition was 0.23% (inactive).

In the case of `COc1ccc(NC(=O)C[C@H]2C(=O)N(CCc3ccccc3)C[C@@H]2C)cc1`, the inhibition is 0.1% (inactive). `CCN(CC)C(=O)C(C)N1c2cccc3cccc(c23)S1(=O)=O` (stereo not given): the inhibition is 0.49% (inactive). In the case of `N#Cc1ccc(OCC(=O)Nc2nc(-c3ccccn3)cs2)cc1`, the inhibition was -0.76% (inactive).

Consider `CC(=O)c1ccc(OCC(=O)N(C)C2CCS(=O)(=O)C2)cc1` (stereo not given), for which the inhibition was -0.31% (inactive). As for `COc1ccccc1N1CCN(/N=C/c2ccc(O)cc2O)CC1`, the inhibition was 5.15% (active).

With `Cc1nn(C)c(C(=O)NNC(=S)NC2CCCCC2)c1Cl`, the inhibition was -0.26% (inactive). Take `CCN(C(=O)Nc1cccc2ccccc12)c1ccccc1`: the inhibition is 0.32% (inactive). Regarding `Cc1cccc(OCC(=O)Nc2ccc(C(=O)O)cc2NC(=O)COc2cccc(C)c2)c1`, the inhibition was 0.91% (inactive). With `CN(C)/C=C(/C(=O)c1ccc(Cl)cc1)S(=O)(=O)c1ccccc1` the figure was -0.69% (inactive); with `CC1(C)CC(=O)C(C2c3ccccc3S(=O)(=O)c3ccccc32)C(=O)C1`, 5.54% (active); with `Cc1occc1-c1nnc(SCC(=O)NC2CCCCC2)o1`, 0.12% (inactive). With `Cc1cc2ccccc2n1CCC(=O)O` the figure was 6.77% (active); with `O=S(=O)(Nc1ccc(-n2cnnn2)cc1)c1ccc(Cl)cc1`, 0.55% (inactive).

As for `Cc1ccc(NC(=O)/C(=C\c2ccccc2)NC(=O)c2ccco2)cc1`, the inhibition was 0.33% (inactive). Turning to `O=C(Nc1ccccc1N1CCOCC1)c1csc2c1CCCC2`, the inhibition is -0.73% (inactive). With `Cc1cc2cc3n(c2nn1)N=C(Cl)CC3`, the inhibition was 1.28% (inactive).

With `C[C@@H]1CN([C@H](C)CO)C(=O)c2cc(-c3ccc(F)cc3)cnc2O[C@H]1CN(C)C(=O)c1ccc(F)cc1`, the inhibition was -1.22% (inactive). On to `COc1ccccc1C(=O)Nc1ccc(NC(=O)c2ccco2)c(C)c1`, for which the inhibition is -0.21% (inactive).

`Cc1ccc(S(=O)(=O)NCCSc2ccccc2)cc1[N+](=O)[O-]`: the inhibition was -0.31% (inactive).

With `O=S1(=O)CCN(Cc2ccccc2)CC1`, the inhibition is -0.64% (inactive).

As for `Cc1ccc(Cc2c(-c3ccc(C)cc3)nc3c4ccccc4ccn23)cc1`, the inhibition was 0.53% (inactive).

Turning to `COc1ccccc1-n1c(SCC(=O)Nc2ccc(Cl)cc2)nc(O)c(Cc2ccccc2)c1=O`, the inhibition is 1.11% (inactive). As to `Cn1c(=O)n(C)c2cc(C(=O)Nc3ccc4c(c3)OCO4)ccc21`, the inhibition was 13.2% (active).

With `COc1ccc(NC(=O)NCc2ccc3c(c2)OCO3)c(OC)c1`, the inhibition was 0.03% (inactive).
